TDP1 block: qHTS Assay for Inhibitors of Tyrosyl-DNA Phosphodiesterase (TDP1); Tyrosyl-DNA phosphodiesterase 1 (Homo sapiens), Q9NUW8; recombinant TDP1, AlphaScreen DNA substrate cleavage; Potency, µM (doses to about 130 µM), without a hit: at the top dose activity change, negative = inhibition, hits mostly inhibitors; hit rate 0.28% among 350,000; AID 485290, 2010; also: potency is read from the fitted curve at half-maximal effect; % is scaled to controls: 0 for no effect and ±100 for the full control effect; nearly all actives have a fitted effect of over 40% in size
Target sequence (Q9NUW8 whole entry, looked up): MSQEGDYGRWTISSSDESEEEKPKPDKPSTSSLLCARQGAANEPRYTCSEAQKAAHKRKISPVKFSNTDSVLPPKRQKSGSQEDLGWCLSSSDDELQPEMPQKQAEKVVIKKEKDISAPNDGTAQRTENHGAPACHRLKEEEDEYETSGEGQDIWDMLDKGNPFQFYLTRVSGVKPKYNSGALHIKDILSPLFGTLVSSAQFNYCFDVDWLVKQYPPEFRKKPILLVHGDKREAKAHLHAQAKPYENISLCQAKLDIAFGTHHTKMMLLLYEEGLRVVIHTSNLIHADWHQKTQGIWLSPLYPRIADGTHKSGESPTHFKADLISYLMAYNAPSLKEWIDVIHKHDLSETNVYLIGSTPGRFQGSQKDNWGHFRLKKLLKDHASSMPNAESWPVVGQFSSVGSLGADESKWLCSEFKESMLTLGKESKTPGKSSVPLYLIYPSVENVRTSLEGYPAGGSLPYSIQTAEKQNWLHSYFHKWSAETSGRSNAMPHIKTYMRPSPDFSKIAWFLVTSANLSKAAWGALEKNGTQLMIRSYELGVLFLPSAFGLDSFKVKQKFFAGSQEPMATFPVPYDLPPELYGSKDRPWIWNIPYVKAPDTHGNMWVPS
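Recombinant E. coli-expressed Tdp1 (1 nM) preincubated with compound 15 min at RT, then 5'-biotin/3'-phosphotyrosine-FITC DNA substrate (15 nM) added for 5 min. AlphaScreen beads (10 ug/ml) added, 10 min RT; tyrosine-FITC cleavage read as signal loss.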
HepG2 viability: qHTS for Inhibitors of TGF-b: Cytotox Counterscreen. HepG2 CAGA-GFP viability, ATP luminescence, 18 h. Potency, µM (highest dose often 46.1 µM), for the others: top-dose activity change, negative = cytotoxicity, hits mostly cytotoxic. hit rate 0.76% among 410,000. AID 588856, 2011; also: potency is read from the fitted curve at half-maximal effect
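CellTiter-Glo luminescence gave cytotoxicity after 18 hours at 37 degrees C. The cells were HepG2 CAGA-GFP in 1% FBS DMEM, stimulated with 500 pg/mL TGF-beta after compound addition. %Activity was normalised to no-cell wells (complete cell-killing) and DMSO (no toxicity), and curves were fitted and classified.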
DT40 TDP1 CPT: qHTS for Inhibitors of human tyrosyl-DNA phosphodiesterase 1 (TDP1): qHTS in cells in presence of CPT; chicken DT40 Tdp1-/-;hTDP1 cells + 20 nM CPT, ATP luminescence, 48 h; Potency, µM (titrated, usually from 46.2 µM), inactives show top-dose activity change, negative = growth inhibition, usual class: inhibitors; hit rate 12% among 420,000; AID 686979, 2013; also: potency is read from the fitted curve at half-maximal effect; % is scaled to controls: 0 for no effect and ±100 for the full control effect; nearly all actives have a fitted effect of over 55% in size
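Cell growth measured by CellTiter-Glo luminescence after a minimum 48 h, 37 C compound exposure with 20 nM CPT in Tdp1-knockout DT40 cells stably expressing hTDP1, seeded 400/well; qHTS titration format.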
DT40 TDP1 no CPT: qHTS for Inhibitors of human tyrosyl-DNA phosphodiesterase 1 (TDP1): qHTS in cells in absence of CPT; DT40 Tdp1-/- hTDP1 cells, no CPT, ATP luminescence, 48 h; Potency, µM (series often up to 46.2 µM), without a hit: top-dose activity change, negative = growth inhibition, actives largely listed as inhibitors; hit rate 15% among 420,000; AID 686978, 2013; also: potency is read from the fitted curve at half-maximal effect; % is scaled to controls: 0 for no effect and ±100 for the full control effect; nearly all actives have a fitted effect of over 55% in size
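Luminescent ATP content (CellTiter-Glo) served as the growth readout. Knockout chicken DT40 cells expressing human TDP1 were exposed to compounds without camptothecin for a minimum 48 hr at 37 °C.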
TGFb inhibitor: qHTS for Inhibitors of TGF-b. HepG2 CAGA-GFP TGF-b/SMAD3 reporter, GFP fluorescence, 18 h; TGF-beta stimulated, 500 pg/mL final. Potency, µM (highest dose often 46.1 µM), inactives show at the top dose activity, negative = inhibition, most hits filed as inhibitors. hit rate 1.2% among 410,000; also: potency is read from the fitted curve at half-maximal effect; % is scaled to controls: 0 for no effect and ±100 for the full control effect; nearly all actives have a fitted effect of over 65% in size
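HEPG2 CAGA-GFP cells (1000/well, DMEM with 1% FBS) were pre-incubated 2 h at 37 degrees C, given compound by pin tool, then stimulated with TGF-beta at 500 pg/mL final for 18 h before per-cell GFP fluorescence imaging.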
IL1B secr inh: qHTS for Inhibitors of Inflammasome Signaling: IL-1-beta AlphaLISA Primary Screen | activity change, % at 57.5 µM | hit rate 4.7% among 360,000 | THP-1 LPS/ATP IL-1B secretion, AlphaLISA, 16 h; stronger effect = lower value; in the data active = activity change below about -50%; inconclusive = mostly about -30% to -49%; also: % is scaled to controls: 0 for no effect and ±100 for the full control effect
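THP-1 cells pretreated 1 hr with compounds (up to 57.5 uM final), then stimulated with LPS (250 ng/mL final) plus ATP (1.25 mM final); secreted IL-1B measured by AlphaLISA after 16 hr, decreased signal indicating inhibition.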
Active calls of the source: *; ? = inconclusive; . = no result given; [ ] = remark or other dose. Most compounds without a hit are left out; they make up all but 19% or so of the library. Unless noted, calls follow the shape of the dose curve; as a rule, active = well fitted curve in the direction sought with a large enough effect; inconclusive = small, poorly fitted or top-dose-only effect, or another doubt; inactive = no such curve, though single readings can be large; an effect the other way counts as inactive or inconclusive.

SMILES	TDP1 block	HepG2 viability	DT40 TDP1 CPT	DT40 TDP1 no CPT	TGFb inhibitor	IL1B secr inh
O=C(Nc1ccncc1)Nc1ccc(F)c(Cl)c1	-3.6%	-30.7%	16.4µM*	?	-24.5%	?
O=S(=O)(c1ccccc1)N1CCC(n2cnc3ccccc32)CC1	.	-10.5%	7.4%	-16.8%	10.7%	-2.2
COc1cc2c(cc1OC)C1C(=O)c3ccc4c(c3OC1CO2)C=CC(C)(C)O4 (centres undefined)	13.0%[56.1 µM]	.	0.082µM*	0.0651µM*	.	.
COC(=O)Cn1c(=NC(=O)CCS(=O)(=O)c2ccccc2)sc2c(OC)ccc(OC)c21	1.8%	-5.4%	20.6µM*	?	-17.7%	-1.2
CC1(C(=O)NS(=O)(=O)c2ccc(C#N)cc2)CCN1C(=O)Cc1cccc2ccccc12 (centres undefined)	.	3.2%	-13.9%	-0.5%	-1.4%	13.7
Cc1ccc(-c2nnn3c2nc(Cl)c2ccccc23)cc1	4.6%	-8.4%	2.91µM*	4.61µM*	0.6%	-74.5*
O=C(NNc1ccccc1[N+](=O)[O-])Nc1cccc(Cl)c1	.	-32.6%	20.6µM*	14.6µM*	?	-8.6
Cc1ccc(NC(=O)c2nc[nH]c2C(=O)NCCN(CCNC(=O)c2[nH]cnc2C(=O)Nc2ccc(C)cc2)CCNC(=O)c2[nH]cnc2C(=O)Nc2ccc(C)cc2)cc1	1.6%	-8.7%	?	16.4µM*	-19.8%	?
COc1ccc(C2NC(=O)NC(C)=C2C(=O)OC2CCCC(C)C2)cc1 (centres undefined)	.	-25.7%	?	?	-1.3%	?
CC(=O)c1ccc(N2CCN(c3ncnc4onc(C)c34)CC2)cc1	-2.1%	-6.9%	4.11µM*	5.8µM*	1.7%	.
Cc1ccc(N[S+](=O)([O-])c2cc3c(cc2CCc2ccccc2)NC(=O)CO3)cc1C	2.5%	.	.	.	.	.
CC(C)Cc1ccc(CN2CCCC(NC(=O)c3ccnn3C)C2)cc1 (centres undefined)	2.5%	7.4%	18.4µM*	23.1µM*	?	-22.8
Cc1ccc(S(=O)(=O)n2c(C)nc3ccccc32)cc1	.	1.1%	-5.9%	-4.1%	-8.7%	4.8
O=C(NN=Cc1ccc(N2CCOCC2)s1)c1ccc([N+](=O)[O-])cc1	2.4%	-5.7%	?	18.4µM*	4.8%	?
CN(C)c1ccc(NC(=O)Nc2ccc3c(c2)c(=O)n(C)n3Cc2ccccc2)cc1	.	-15.5%	23.1µM*	16.4µM*	-1.9%	-9.8
CN(Cc1ccccc1)Cc1cc(=O)oc2ccc3ccccc3c12	.	-11.8%	?	18.4µM*	?	30.7
CC(C)N=c1cc2n(-c3ccc(Cl)cc3)c3ccccc3nc-2cc1Nc1ccc(Cl)cc1	12.8%[56.1 µM]	-12.8%	13µM*	16.4µM*	-4.5%	-14.8
COCCCNC(=O)C[C@H]1C[C@H](C(=O)N(C(C)C)C(C)C)[C@@]2(C)c3[nH]c4ccc(Cl)cc4c3CCN2C1=O	-0.3%[56.1 µM]	-24.8%	11.6µM*	8.2µM*	?	5.2
O=C(c1ccc(CS(=O)c2ccccc2Cl)o1)N1CCOCC1 (centres undefined)	2.7%	-4.2%	-7.0%	13.1%	2.6%	9.7
O=C1c2ccccc2C(Nc2ccc(S(=O)(=O)N3CCCCCC3)cc2)N1Cc1ccco1 (centres undefined)	4.9%	-16.7%	20.6µM*	16.4µM*	-24.4%	-3.7
Cc1ccc(C)c2c1CCC(=Cc1ccccc1[N+](=O)[O-])C2=O	.	-15.7%	?	?	-14.1%	-11.7
O=c1cc(CN2CCOCC2)c2ccccc2o1	.	8.9%	-12.3%	-0.5%	3.7%	0.0
Cn1ccc2c(OCC(=O)Nc3ccc([N+](=O)[O-])cc3)cccc2c1=O	-5.2%	-32.2%	-29.2%	?	2.9%	.
CCC(C)NC(=O)c1sc2nc(C)c(C(=O)Nc3ccc(C)cc3C)c(-c3ccc(Br)cc3)c2c1N (centres undefined)	8.8%	-5.8%	?	?	4.9%	.
CCOc1cc(S(=O)(=O)n2c(C)nc3ccccc32)ccc1F	1.1%	-4.3%	?	?	1.9%	68.1
SMILES	TDP1 block	HepG2 viability	DT40 TDP1 CPT	DT40 TDP1 no CPT	TGFb inhibitor	IL1B secr inh
Cc1ccc(S(=O)(=O)N2CCC(=O)N([C@H](COCc3cccc(C)c3)Cc3ccccc3)CC2)cc1	4.1%	.	.	.	.	.
O=C(Nc1cccc(Cl)c1)C1=Cc2cc(Cl)ccc2OC1	-4.7%	-30.4%	?	?	?	-6.1
Cc1ccc(-c2nnn3c2nc(NCCc2ccccc2)c2ccccc23)cc1	-1.3%	5.0%	1.9%	-23.1%	7.8%	.
Cn1c(NCc2ccco2)nc2c1c(=O)n(Cc1ccc(Cl)c(Cl)c1)c(=O)n2C	3.0%	2.7%	?	18.4µM*	?	?
CSCCC(NC(=O)c1ccco1)C(=O)N(C)CC(=O)Nc1ccccc1Br (centres undefined)	-0.1%	3.0%	4.1%	3.2%	-16.2%	4.1
CCC1Nc2ncnc(N3CCN(c4ccccn4)CC3)c2N(Cc2ccc(Cl)cc2)C1=O (centres undefined)	3.4%	-1.0%	?	?	-13.6%	-59.0*
Cc1cc(C)cc(Nc2nc3ccccc3nc2-n2nc(C)cc2C)c1	-2.1%[12.3 µM]	10.8%	10.5%	2.7%	-2.7%	.
FC(F)(F)c1nc(NCc2ccccc2)c2nnn(Cc3ccccc3)c2n1	4.3%	-12.6%	?	?	-19.1%	3.6
CCOC(=O)c1ccccc1NC(=O)CSc1nc(=O)[nH]c2c1CCC2	2.6%	4.3%	0.3%	-10.1%	19.1%	.
COCCCNc1ccn2nc(-c3cccc(OCc4ccccc4)c3)cc2n1	.	-52.6%	?	7.31µM*	?	23.0
CCCCCCCCN1C(=O)[C@H](CC(=O)NCc2ccc(OC)c(OC)c2)C[C@@]2(C(=O)OCC)CCC=C12	.	.	?	20.6µM*	.	-76.9*
COc1ccc(C(=O)NCCCNC(=O)c2ccccn2)cc1Br	3.9%[56.1 µM]	-6.9%	-14.8%	1.2%	0.0%	20.3
O=C(Cc1cccs1)Nc1nnc(SCc2ccc(C(F)(F)F)cc2)s1	0.6%	-50.0%	14.6µM*	?	?	21.0

From PubChem BioAssay
